Reference: PubChem BioAssay

Assay: small molecules captured by biotinylated probe aFGF2 – biochemical, small-molecule microarray, fluorescence 635/667, stem cell growth factor project, primary screen (AID 1067);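 note: measures binding of biotinylated aFGF2 protein to printed compounds on slides; z-score merges feature fluorescence and signal-to-noise across triplicate slides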
Settings: higher = more signal
Work on C[C@]1(C(=O)NCCN2CCOCC2)c2ccccc2C(=O)N(Cc2ccc(OC(F)(F)F)cc2)[C@H]1c1ccc(CO)cc1 yielded a composite z-score of -0.146.
In the case of [N-]=[N+]=Nc1ccccc1[C@@H]1OC(c2ccc(OCCCO)cc2)=N[C@]1(CCS(=O)(=O)c1ccccc1)C(=O)NCCN1CCOCC1, the composite z-score is reported as 0.0315.
Compound CC(C)CN1C(=O)[C@@]2(Cc3ccccc31)c1ccccc1C(=O)N(Cc1ccccc1C(F)(F)F)[C@H]2c1ccc(CO)cc1 has a composite z-score of -0.167.
Work on C=CC[C@]1(C(=O)N(C)C)N=C(c2ccc(OCCCO)cc2)O[C@H]1c1ccccc1N=[N+]=[N-] yielded a composite z-score of 0.161.
COc1cc2c(cc1OC)CN(C(=O)[C@H]1[C@@H]3C(=O)O[C@@H](c4ccccc4)[C@@H](c4ccccc4)N3[C@@H](c3ccc(OCCO)cc3)[C@]13C(=O)Nc1ccc(C#CC4(O)CCCCCC4)cc13)CC2 showed a composite z-score of -0.0358.
COCCCNC(=O)[C@@H]1c2ccccc2C(=O)N(Cc2ccccc2C(F)(F)F)[C@H]1c1ccc(CO)cc1 showed a composite z-score of -0.0284.
Compound C=CC[C@]12N=C(c3ccc(OCCCO)cc3)O[C@H]1c1ccccc1N(C)C2=O has a composite z-score of 0.0563.
Compound CCCC[C@@H]1C[C@H]1[C@@H](NC(=O)c1cccnc1)c1ccc(-c2ccccc2)cc1 has a composite z-score of -0.124.
C[C@@H]1ON(c2ccc(C(=O)OC(C)(C)C)cc2)[C@H](c2ccc(Br)cc2)[C@H]1C(=O)N1C(=O)OC[C@H]1Cc1ccccc1 showed a composite z-score of 0.0333.
In the case of CC(C)CCC[C@@H](C)[C@H]1CC[C@@]2(C)C3=C(CC[C@]12C)[C@@]1(C)CC[C@H](OC(=O)c2ccc(Br)cc2)C(C)(C)C1CC3 (stereo partly specified), the composite z-score is reported as -0.128.
Compound COc1cc2c(cc1O)C(C)N(Cc1cc3c(cc1Br)OCO3)CC2 (stereo unspecified) has a composite z-score of -0.0951.
Work on COc1c(C)cc(-c2cc3c(c(Cc4ccccc4)n2)[Si](C(C)C)(C(C)C)OC3)cc1C yielded a composite z-score of -0.0448.
For CN(C)CCCN1C(=O)[C@@]2(c3ccc([N+](=O)[O-])cc3)CC(=O)N(CC34CC5CC(CC(C5)C3)C4)[C@@H]2c2ccc(CO)cc21, the composite z-score was -0.0276.
In the case of CO[C@H]1O[C@H](CO)[C@@H](OC(=O)Nc2ccc(C(F)(F)F)cc2)[C@H](OC(=O)Nc2ccc3c(c2)OCO3)[C@H]1OC(=O)Nc1ccc2c(c1)OCO2, the composite z-score is reported as 0.0557.
Work on NC(=O)NCC#Cc1ccc2c(c1)[C@]1(C(=O)N2)[C@H](C(=O)Nc2nc3ccccc3s2)[C@H]2C(=O)O[C@H](c3ccccc3)[C@H](c3ccccc3)N2[C@@H]1c1ccc(O)cc1 yielded a composite z-score of -0.0415.
Work on COCCOC(=O)N1C(=O)[C@@]2(c3cc(C#CC4(O)CCCCCC4)ccc31)[C@H](C(=O)N1CCCCCCC1)[C@H]1C(=O)O[C@H](c3ccccc3)[C@H](c3ccccc3)N1[C@@H]2c1ccc(OCCO)cc1 yielded a composite z-score of 0.79.
For COC(=O)[C@@]1(Cc2ccccc2)[C@H]2c3cc(C(=O)N4CCCC4)[nH]c3C[C@H]2CN1C(=O)c1ccccc1, the composite z-score was 0.134.
Work on CCOC(=O)[C@H]1C/C=C/C[C@H](C(=O)OCC)C(=O)O[C@H]2[C@@H](OC)O[C@H](CO)[C@@H](OC(=O)CCc3ccccc3)[C@@H]2OC1=O yielded a composite z-score of 0.461.
In the case of Cc1ccc(F)cc1S(=O)(=O)N[C@@H]1CCN(Cc2ccc(OC(C)C)cc2)C1, the composite z-score is reported as -0.115.
Compound COCCOC(=O)N1C(=O)[C@@]2(c3cc(C#CC4=CCCCC4)ccc31)[C@H](C(=O)N1CCN(c3ncccn3)CC1)[C@H]1C(=O)O[C@H](c3ccccc3)[C@H](c3ccccc3)N1[C@@H]2c1ccc(O)cc1 has a composite z-score of 0.0467.
Work on COC(=O)C1(Cc2ccccc2)C=C2C(=C(C(C)C)C(=O)C2C)CN1 (stereo unspecified) yielded a composite z-score of 0.0992.
Work on O=C1O[C@H](c2ccccc2)[C@H](c2ccccc2)N2[C@H]1[C@@H](C(=O)O)[C@]1(C(=O)Nc3ccccc31)[C@H]2c1ccc(O)cc1 yielded a composite z-score of -0.113.
With COc1ccc(NC(=O)O[C@H]2[C@H](OC(=O)Nc3ccc4c(c3)OCO4)[C@@H](OC(=O)Nc3ccc4c(c3)OCO4)[C@@H](OC)O[C@@H]2CO)cc1 the composite z-score was 0.0397.
Compound COc1c(C)cc(-c2cc3c(c(-c4ccccc4)n2)[Si](C(C)C)(C(C)C)OC3)cc1C has a composite z-score of -0.241.
Compound C[C@@H](OCc1ccccc1)C1NC(=O)[C@@]23C(=O)N[C@@H](Cc4ccccc4)C2[C@H](C)[C@@]2(C)O[C@H]2C3/C=C/C/C=C\CNC(=O)CNC1=O (stereo partly specified) has a composite z-score of -0.132.
In the case of COc1ccc([Si](C)(C)[C@@H]2[C@@H](CC(=O)N3CCC[C@H]3CO)O[C@]3(C(=O)N(Cc4ccc(N5C(=O)c6cccc7cccc5c67)cc4)c4ccccc43)[C@H]2C)cc1, the composite z-score is reported as -0.0563.
